# Reference: PubChem BioAssay (Tox21)
# A number with no mark means an inactive call. Inconclusive results are not listed. Where a call stands in place of a potency, no number is given. The source made the active and inactive calls. Unless noted, calls come from the whole dose curve; as a rule, active = well fitted curve in the direction sought with a large enough effect in the repeat runs; inconclusive = weak or mixed curves; inactive = no such curve, though single readings can be large; an effect the other way counts as inactive or inconclusive.
# Columns and labels:
# [1] = qHTS assay to identify small molecule agonists of the TGF-beta/Smad signaling pathway - cell viability counter screen (AID 1346829); note: top concentration of the series differs between compounds; nearly all actives have a fitted effect of over 45% in size
# Procedure, shortened: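 Here the cytotoxicity of library compounds is measured in SBE-bla HEK 293T cells treated for 5 hr, using CellTiter-Glo added to wells already read for the beta-lactamase reporter.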
# [2] = target: Thyrotropin-releasing hormone receptor (Homo sapiens) (UniProt P34981); experiment: qHTS assay to identify small molecule antagonists of the thyrotropin-releasing hormone receptor (TRHR) signaling pathway (AID 1346877; active = well fitted inhibition curve with a large enough effect in the repeat runs, not every such curve was filed as active; note: potency is the fitted concentration of half-maximal effect)
# Procedure, shortened: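 Screening used HEK293 cells engineered with TRHR, with a brief 5 min room-temperature compound exposure preceding addition of TRH to 1 nM. The read-out was kinetic calcium-dye fluorescence, concentration-response from 15 doses in triplicate.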
# [3] = target: Thyrotropin-releasing hormone receptor (Homo sapiens) (UniProt P34981); experiment: qHTS assay to identify small molecule agonists of the thyrotropin-releasing hormone receptor (TRHR) signaling pathway (AID 1346891; calls by dose curve; note: series mostly up to about 58 µM)
# Procedure, shortened: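 Agonist-mode intracellular calcium readout: kinetic fluorescence over 3 min at 1 s intervals after compound addition to TRHR-HEK293 cells (18 h seeded, 2 h dye-loaded at 37 C). Fifteen concentrations, triplicates.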
# [4] = Human pregnane X receptor (PXR) small molecule agonists, qHTS cell viability counter screen (AID 1346977); note: nearly all actives have a fitted effect of over 50% in size; note: potency is the fitted concentration of half-maximal effect
# Procedure, shortened: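 Same-well viability read: CellTiter-Fluor added after 23 hr compound exposure, fluorescence measured 1 hr later. Cells were PXR-Luc HepG2 seeded at 2,000/well in 5% charcoal-stripped FBS medium, rested 5 hr before dosing at 37 C.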
# [5] = Caspase-3/7 induction in HepG2 cells by small molecules, qHTS assay (AID 1346978); note: nearly all actives have a fitted effect of over 15% in size; note: potency is the fitted concentration of half-maximal effect
# Procedure, shortened: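 Wild-type HepG2 cells, 2,000/well, settled 5 hr at 37 C and 5% CO2, then compound-treated for 17 hr; caspase-3/7 activity read by luminescent Caspase-Glo 3/7 after 30 min at room temperature.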
# [6] = Caspase-3/7 induction in CHO-K1 cells by small molecules, qHTS cell viability counter screen (AID 1346979); note: potency is the fitted concentration of half-maximal effect; nearly all actives have a fitted effect of over 35% in size
# Procedure, shortened: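 Cytotoxicity counter screen: CellTiter-Fluor added to compound-treated wild-type CHO-K1 cells at 16 h (37C, 5% CO2), fluorescence measured 1 h later; same wells as caspase-3/7 measurement.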
# [7] = Caspase-3/7 induction in CHO-K1 cells by small molecules, qHTS assay (AID 1346980); note: nearly all actives have a fitted effect of over 15% in size; note: potency is the fitted concentration of half-maximal effect
# Procedure, shortened: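 Wild-type CHO-K1 cells exposed to compounds for 17hr at 37 C, 5% CO2. Caspase-3/7 activity then measured by Caspase-Glo 3/7 luminescence after 30min at room temperature.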
# [8] = target: Cytochrome P450 1A2 (Homo sapiens) (UniProt P05177); experiment: Cytochrome P450 Family 1 Subfamily A Member 2 (CYP1A2) small molecule antagonists: luciferase reporter qHTS assay (AID 1671199); note: nearly all actives have a fitted effect of over 50% in size; note: potency is the fitted concentration of half-maximal effect
# Procedure, shortened: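 CYP1A2 turnover of a luminogenic substrate was quantified after 1 h with NADPH regeneration at room temperature. Furafylline served as positive control.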
# [9] = target: Voltage-gated inwardly rectifying potassium channel KCNH2 (Homo sapiens) (UniProt Q12809); experiment: Human Ether-a-go-go-Related Gene (hERG) channel small molecule antagonists: fluorescence cell-based qHTS assay (AID 1671200); note: nearly all actives have a fitted effect of over 50% in size; note: potency is the fitted concentration of half-maximal effect
# Procedure, shortened: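 Thallium flux as potassium surrogate: FluxOR II dye loaded 1 h at room temperature into hERG-expressing U2OS cells, then stimulus buffer added after 10 min. Kinetic 480 nm excitation/540 nm emission read, 2 min.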
# [10] = qHTS assay to identify small molecule antagonists of the TGF-beta/Smad signaling pathway - cell viability counter screen (AID 1346824); note: nearly all actives have a fitted effect of over 50% in size
# Procedure, shortened: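 SBE-bla HEK 293T cells, incubated overnight, then compound plus 0.25 ng/mL TGF-beta1 (stock added) for 5 hr at 37 C. Viability was read in the same wells by CellTiter-Glo luminescence after 30 min at room temperature.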
# [11] = qHTS assay to identify small molecule agonists of the TGF-beta/Smad signaling pathway (AID 1346859; active = well fitted activation curve with a large enough effect in the signal ratio in the repeat runs, not every such curve was filed as active; the % refers to the signal ratio; note: series mostly up to about 77 µM)
# Procedure, shortened: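 Fluorescence (ex 405 nm; em 460 and 530 nm) was read 2 h after LiveBLAzer FRET substrate at RT. The preceding compound treatment of overnight-plated SBE-bla HEK293T cells lasted 5 h at 37 C.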
# [12] = Caspase-3/7 induction in HepG2 cells by small molecules, qHTS cell viability counter screen (AID 1346981); note: nearly all actives have a fitted effect of over 30% in size; note: potency is the fitted concentration of half-maximal effect
# Procedure, shortened: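 Multiplexed with the caspase-3/7 assay: HepG2 cells, 16 hr compound treatment, CellTiter-Fluor viability detection by fluorescence.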
# [13] = target: Nuclear receptor subfamily 1 group I member 2 (Homo sapiens) (UniProt O75469); experiment: Human pregnane X receptor (PXR) small molecule agonists, qHTS assay (AID 1346982); note: nearly all actives have a fitted effect of over 35% in size; note: potency is the fitted concentration of half-maximal effect
# Procedure, shortened: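 We seeded PXR-Luc HepG2 cells in assay medium containing 5% charcoal-stripped FBS, added compounds 5 hr later, incubated 24 hr, and read luminescence with ONE-Glo reagent.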
# [14] = target: Cytochrome P450 2C19 (Homo sapiens) (UniProt P33261); experiment: Cytochrome P450 Family 2 Subfamily C Member 19 (CYP2C19) small molecule antagonists: luciferase reporter qHTS assay (AID 1671197); note: nearly all actives have a fitted effect of over 65% in size; note: potency is the fitted concentration of half-maximal effect
# Procedure, shortened: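 Light output is proportional to CYP2C19 activity: proluciferin substrate is converted to luciferin, then detected by a luciferin detection reagent that also stops the 1 h, 37C NADPH-driven reaction. Ketoconazole serves as positive control.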
# [15] = target: Cytochrome P450 2C9 (Homo sapiens) (UniProt P11712); experiment: Cytochrome P450 Family 2 Subfamily C Member 9 (CYP2C9) small molecule antagonists: luciferase reporter qHTS assay (AID 1671198)
# Procedure, shortened: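 P450-Glo proluciferin substrate with CYP2C9 enzyme; 10 min RT preincubation, then NADPH regeneration 1 h at 37C; luciferin detection reagent 20 min RT, luminescence in relative luminescence units.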
# [16] = target: Nuclear receptor subfamily 1 group I member 2 (Rattus norvegicus) (UniProt Q9R1A7); experiment: Rat pregnane X receptor (rPXR) activation by small molecules, qHTS assay (AID 1346983); conditions: rPXR luciferase reporter cells, One-Glo luminescence, 24 h; max activation: active compounds read high; note: nearly all actives have a fitted effect of over 20% in size
# Procedure, shortened: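 Cell-based rPXR activation assay: rPXR cells, 2,000 per well, rested 5hr at 37 C, then exposed to compounds in DMSO for 24 hr at 37 C. Luciferase activity read by One-Glo luminescence after 30 min at room temperature.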
# [17] = target: Cytochrome P450 2D6 (Homo sapiens) (UniProt P10635); experiment: Cytochrome P450 Family 2 Subfamily D Member 6 (CYP2D6) small molecule antagonists: luciferase reporter qHTS assay (AID 1671196); note: nearly all actives have a fitted effect of over 50% in size; note: potency is the fitted concentration of half-maximal effect
# Procedure, shortened: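 Luminescence (RLU), read 20 min after detection reagent, indicated CYP2D6 conversion of proluciferin to luciferin during a 1 h NADPH-dependent reaction at room temperature.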
# Sequence of Nuclear receptor subfamily 1 group I member 2 (Rattus norvegicus) (Q9R1A7 whole entry, looked up): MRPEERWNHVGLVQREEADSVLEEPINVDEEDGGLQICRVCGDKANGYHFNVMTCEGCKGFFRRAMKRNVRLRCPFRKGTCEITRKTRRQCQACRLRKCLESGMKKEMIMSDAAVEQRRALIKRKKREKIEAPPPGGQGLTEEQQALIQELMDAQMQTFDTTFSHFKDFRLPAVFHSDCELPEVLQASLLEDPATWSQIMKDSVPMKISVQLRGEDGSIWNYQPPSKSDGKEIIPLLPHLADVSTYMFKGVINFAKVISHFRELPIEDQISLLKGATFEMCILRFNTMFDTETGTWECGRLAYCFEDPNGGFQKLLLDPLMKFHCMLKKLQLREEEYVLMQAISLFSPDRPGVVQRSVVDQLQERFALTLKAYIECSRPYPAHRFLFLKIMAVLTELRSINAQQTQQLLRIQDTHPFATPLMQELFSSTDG
# Sequence of Cytochrome P450 1A2 (Homo sapiens) (P05177 whole entry, looked up): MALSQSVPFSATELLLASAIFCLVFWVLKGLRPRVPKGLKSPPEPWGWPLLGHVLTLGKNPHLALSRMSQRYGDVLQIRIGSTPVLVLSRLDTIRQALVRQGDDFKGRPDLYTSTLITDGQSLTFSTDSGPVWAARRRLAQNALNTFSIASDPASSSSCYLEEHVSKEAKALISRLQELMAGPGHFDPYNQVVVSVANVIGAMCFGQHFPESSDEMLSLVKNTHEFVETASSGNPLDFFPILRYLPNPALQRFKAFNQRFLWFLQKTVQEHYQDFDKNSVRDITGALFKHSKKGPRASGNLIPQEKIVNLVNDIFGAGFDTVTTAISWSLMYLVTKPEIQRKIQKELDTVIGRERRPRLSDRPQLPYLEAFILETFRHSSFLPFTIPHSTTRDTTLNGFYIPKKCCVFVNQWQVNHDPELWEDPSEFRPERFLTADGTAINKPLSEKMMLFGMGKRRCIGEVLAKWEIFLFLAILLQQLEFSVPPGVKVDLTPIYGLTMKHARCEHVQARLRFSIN
# Sequence of Voltage-gated inwardly rectifying potassium channel KCNH2 (Homo sapiens) (Q12809 whole entry, looked up): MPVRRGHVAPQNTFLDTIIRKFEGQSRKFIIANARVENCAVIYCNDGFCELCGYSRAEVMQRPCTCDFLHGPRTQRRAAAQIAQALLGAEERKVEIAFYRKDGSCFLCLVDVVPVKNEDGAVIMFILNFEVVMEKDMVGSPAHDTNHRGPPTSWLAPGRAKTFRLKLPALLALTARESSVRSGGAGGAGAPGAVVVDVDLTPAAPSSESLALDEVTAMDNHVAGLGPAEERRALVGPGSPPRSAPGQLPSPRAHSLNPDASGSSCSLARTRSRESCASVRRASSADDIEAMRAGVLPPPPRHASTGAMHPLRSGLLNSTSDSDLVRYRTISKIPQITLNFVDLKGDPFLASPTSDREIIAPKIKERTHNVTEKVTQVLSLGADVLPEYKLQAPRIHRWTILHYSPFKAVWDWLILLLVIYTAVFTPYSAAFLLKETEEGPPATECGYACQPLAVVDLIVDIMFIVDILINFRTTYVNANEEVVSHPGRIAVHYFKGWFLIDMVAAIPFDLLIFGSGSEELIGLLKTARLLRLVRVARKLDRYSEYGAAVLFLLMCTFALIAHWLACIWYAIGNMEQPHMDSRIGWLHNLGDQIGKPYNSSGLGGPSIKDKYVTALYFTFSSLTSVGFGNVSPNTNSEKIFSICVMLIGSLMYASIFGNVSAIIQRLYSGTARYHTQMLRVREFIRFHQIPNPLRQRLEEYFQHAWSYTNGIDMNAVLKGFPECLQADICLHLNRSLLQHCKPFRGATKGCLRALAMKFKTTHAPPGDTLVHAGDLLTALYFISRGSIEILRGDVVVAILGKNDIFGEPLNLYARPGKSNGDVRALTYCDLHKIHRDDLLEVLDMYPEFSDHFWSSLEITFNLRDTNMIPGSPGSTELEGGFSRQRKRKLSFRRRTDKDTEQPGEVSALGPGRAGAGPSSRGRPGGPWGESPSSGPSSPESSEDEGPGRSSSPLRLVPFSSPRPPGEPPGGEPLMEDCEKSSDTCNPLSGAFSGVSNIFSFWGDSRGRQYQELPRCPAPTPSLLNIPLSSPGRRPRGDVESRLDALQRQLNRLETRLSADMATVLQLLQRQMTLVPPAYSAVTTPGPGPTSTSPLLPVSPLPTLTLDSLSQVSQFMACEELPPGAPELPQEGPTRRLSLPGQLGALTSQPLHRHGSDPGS
# Sequence of Thyrotropin-releasing hormone receptor (Homo sapiens) (P34981 whole entry, looked up): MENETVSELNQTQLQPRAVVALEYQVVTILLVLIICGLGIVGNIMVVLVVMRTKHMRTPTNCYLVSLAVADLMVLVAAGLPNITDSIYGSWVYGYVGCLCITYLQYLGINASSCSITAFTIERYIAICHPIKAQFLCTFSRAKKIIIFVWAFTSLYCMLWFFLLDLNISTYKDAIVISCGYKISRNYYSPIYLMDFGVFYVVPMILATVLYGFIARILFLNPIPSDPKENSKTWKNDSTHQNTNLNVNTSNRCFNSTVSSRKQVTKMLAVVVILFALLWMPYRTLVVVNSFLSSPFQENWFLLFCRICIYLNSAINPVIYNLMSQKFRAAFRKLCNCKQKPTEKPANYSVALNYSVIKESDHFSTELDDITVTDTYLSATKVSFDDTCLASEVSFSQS
# Sequence of Cytochrome P450 2C19 (Homo sapiens) (P33261 whole entry, looked up): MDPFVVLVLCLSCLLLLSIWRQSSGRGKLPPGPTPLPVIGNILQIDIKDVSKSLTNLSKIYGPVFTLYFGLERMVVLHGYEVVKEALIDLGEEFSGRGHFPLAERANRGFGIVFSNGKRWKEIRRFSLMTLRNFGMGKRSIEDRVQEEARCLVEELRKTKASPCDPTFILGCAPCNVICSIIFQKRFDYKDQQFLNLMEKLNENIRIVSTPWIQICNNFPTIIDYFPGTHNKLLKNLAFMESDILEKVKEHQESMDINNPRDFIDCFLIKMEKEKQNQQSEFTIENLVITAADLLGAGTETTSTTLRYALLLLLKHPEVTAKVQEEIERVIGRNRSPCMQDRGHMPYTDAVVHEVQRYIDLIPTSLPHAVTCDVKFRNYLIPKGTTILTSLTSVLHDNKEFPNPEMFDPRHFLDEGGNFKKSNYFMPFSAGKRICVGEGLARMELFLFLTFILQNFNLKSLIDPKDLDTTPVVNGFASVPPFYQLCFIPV
# Sequence of Cytochrome P450 2C9 (Homo sapiens) (P11712 whole entry, looked up): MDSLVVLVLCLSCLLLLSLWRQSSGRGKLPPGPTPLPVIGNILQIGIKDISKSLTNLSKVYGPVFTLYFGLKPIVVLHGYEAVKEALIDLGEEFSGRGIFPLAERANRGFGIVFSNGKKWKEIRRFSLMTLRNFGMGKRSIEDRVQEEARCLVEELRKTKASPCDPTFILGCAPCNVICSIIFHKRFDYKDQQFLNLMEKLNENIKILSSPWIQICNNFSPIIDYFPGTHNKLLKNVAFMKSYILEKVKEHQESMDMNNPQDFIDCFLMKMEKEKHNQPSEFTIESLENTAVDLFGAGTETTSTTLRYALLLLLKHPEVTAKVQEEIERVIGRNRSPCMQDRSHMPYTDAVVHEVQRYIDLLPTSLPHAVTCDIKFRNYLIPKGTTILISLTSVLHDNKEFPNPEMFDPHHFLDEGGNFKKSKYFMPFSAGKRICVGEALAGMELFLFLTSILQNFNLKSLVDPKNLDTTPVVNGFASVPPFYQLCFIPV
# Sequence of Nuclear receptor subfamily 1 group I member 2 (Homo sapiens) (O75469 whole entry, looked up): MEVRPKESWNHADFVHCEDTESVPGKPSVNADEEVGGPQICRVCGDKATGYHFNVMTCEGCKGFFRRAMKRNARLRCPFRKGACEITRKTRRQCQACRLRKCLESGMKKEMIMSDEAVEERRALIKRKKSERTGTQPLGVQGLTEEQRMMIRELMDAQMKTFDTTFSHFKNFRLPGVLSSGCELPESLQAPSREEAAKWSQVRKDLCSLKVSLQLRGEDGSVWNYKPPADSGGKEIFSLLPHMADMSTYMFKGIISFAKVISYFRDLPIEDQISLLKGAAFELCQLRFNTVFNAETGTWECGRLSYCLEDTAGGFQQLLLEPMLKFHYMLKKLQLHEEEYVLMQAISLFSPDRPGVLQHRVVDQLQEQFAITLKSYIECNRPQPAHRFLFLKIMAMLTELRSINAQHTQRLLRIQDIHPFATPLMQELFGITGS
# Sequence of Cytochrome P450 2D6 (Homo sapiens) (P10635 whole entry, looked up): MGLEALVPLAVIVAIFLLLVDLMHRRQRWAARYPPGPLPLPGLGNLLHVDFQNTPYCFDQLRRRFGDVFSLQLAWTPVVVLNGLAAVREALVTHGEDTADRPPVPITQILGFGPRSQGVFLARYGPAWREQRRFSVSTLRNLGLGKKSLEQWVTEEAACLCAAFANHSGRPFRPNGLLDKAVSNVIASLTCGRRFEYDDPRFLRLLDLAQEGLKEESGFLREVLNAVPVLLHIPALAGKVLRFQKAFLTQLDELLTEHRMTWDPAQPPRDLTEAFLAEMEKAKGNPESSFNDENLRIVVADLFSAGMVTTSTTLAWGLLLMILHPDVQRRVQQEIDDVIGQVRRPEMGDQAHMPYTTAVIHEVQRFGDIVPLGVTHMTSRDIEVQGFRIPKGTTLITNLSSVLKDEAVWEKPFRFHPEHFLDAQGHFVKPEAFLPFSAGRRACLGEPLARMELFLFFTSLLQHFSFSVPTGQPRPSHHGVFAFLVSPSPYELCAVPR
smiles,measurement,setting,value
c1ccc(C[P+](c2ccccc2)(c2ccccc2)c2ccccc2)cc1,Potency,[1],inactive
same,Potency,[2],inactive
same,Potency,[3],inactive
same,Potency,[4],24.3 µM (active)
same,Potency,[5],inactive
same,Potency,[6],61.1 µM (active)
same,Potency,[7],inactive
same,Potency,[8],inactive
same,Potency,[9],3.09 µM (active)
CSc1nnc(C(C)(C)C)c(=O)[nH]1,Potency,[10],inactive
same,outcome,[11],inactive
same,Potency,[2],inactive
same,Potency,[3],inactive
same,Potency,[4],inactive
same,Potency,[5],inactive
same,Potency,[7],inactive
same,Potency,[12],inactive
same,Potency,[13],inactive
same,Potency,[14],inactive
same,Potency,[15],35.6 µM (active)
same,Potency,[8],inactive
same,Potency,[9],inactive
Nc1ccc(N)c([N+](=O)[O-])c1,Potency,[5],inactive
same,Potency,[6],40.9 µM (active)
same,Potency,[7],inactive
same,Potency,[12],54.5 µM (active)
CCN(CC)C(=S)S,max activation,[16],-4.17%
COC(=O)C[C@](O)(CCCC(C)(C)O)C(=O)O[C@@H]1C(OC)=CC23CCCN2CCc2cc4c(cc2[C@H]13)OCO4 (stereo partly specified),max activation,[16],-15.5%
COc1cc([C@@H]2c3cc4c(cc3[C@@H](O[C@@H]3O[C@@H]5CO[C@@H](C)O[C@H]5[C@H](O)[C@H]3O)[C@H]3COC(=O)[C@H]23)OCO4)cc(OC)c1O,Potency,[10],inactive
same,Potency,[1],inactive
same,Potency,[5],53.9 µM (active)
same,Potency,[7],inactive
same,Potency,[12],inactive
same,Potency,[9],inactive
CC(C)(C)c1ccc2c(S(=O)(=O)O)c(C(C)(C)C)ccc2c1,max activation,[16],-3.68%
CC/C=C\C/C=C\C/C=C\CCCCCCCC(=O)OC,Potency,[10],inactive
same,outcome,[11],inactive
same,Potency,[2],inactive
same,Potency,[3],inactive
same,Potency,[6],61.1 µM (active)
same,Potency,[14],56.4 µM (active)
same,Potency,[15],28.3 µM (active)
same,Potency,[8],63.3 µM (active)
same,Potency,[9],inactive
CS(=O)(=O)c1ccc([C@@H](CC2CCCC2)C(=O)Nc2cnccn2)cc1Cl,Potency,[5],inactive
same,Potency,[6],61.1 µM (active)
same,Potency,[7],inactive
same,Potency,[12],61.1 µM (active)
O=C1Cc2ccccc2C1,Potency,[2],inactive
same,Potency,[3],inactive
same,Potency,[6],68.6 µM (active)
same,Potency,[7],inactive
CCCCCCCCOC(=O)c1cc(O)c(O)c(O)c1,Potency,[10],inactive
same,Potency,[1],inactive
same,Potency,[6],1.09 µM (active)
same,Potency,[7],1.54 µM (active)
same,Potency,[17],11.2 µM (active)
same,Potency,[14],5.64 µM (active)
same,Potency,[15],2.24 µM (active)
same,Potency,[8],71 µM (active)
COC(=O)C(CN)c1c[nH]c2ccc(OC)cc12 (stereo unspecified),max activation,[16],-1.11%
Cc1ccc(S(=O)(=O)C(I)I)cc1,outcome,[11],inactive
same,Potency,[2],10.7 µM (active)
same,Potency,[4],27.3 µM (active)
same,Potency,[5],inactive
same,Potency,[6],15.4 µM (active)
same,Potency,[7],12.2 µM (active)
same,Potency,[12],54.5 µM (active)
same,Potency,[13],19.3 µM (active)
same,Potency,[14],1.59 µM (active)
same,Potency,[15],1.12 µM (active)
same,Potency,[8],31.7 µM (active)
CCCCCCCCCCCCN1CCCC1=O,Potency,[10],inactive
same,outcome,[11],inactive
same,Potency,[2],inactive
same,Potency,[3],inactive
same,Potency,[6],61.1 µM (active)
same,Potency,[7],inactive
same,Potency,[12],61.1 µM (active)
same,Potency,[13],27.3 µM (active)
same,Potency,[14],35.6 µM (active)
same,Potency,[15],31.7 µM (active)
same,Potency,[8],28.3 µM (active)
same,Potency,[9],inactive
COC1=C(OC)C(=O)C(C/C=C(\C)CC/C=C(\C)CC/C=C(\C)CC/C=C(\C)CC/C=C(\C)CC/C=C(\C)CC/C=C(\C)CC/C=C(\C)CC/C=C(\C)CCC=C(C)C)=C(C)C1=O,max activation,[16],-2.14%
N#Cc1nc(Cl)c(Cl)c(Cl)c1Cl,Potency,[10],inactive
same,outcome,[11],inactive
same,Potency,[2],inactive
same,Potency,[3],inactive
same,Potency,[5],inactive
same,Potency,[6],1.72 µM (active)
same,Potency,[12],43.3 µM (active)
same,Potency,[13],9.69 µM (active)
same,Potency,[17],inactive
same,Potency,[15],79.6 µM (active)
same,Potency,[9],inactive
